# Test results published in publication PMC7862700, “An all-to-all approach to the identification of sequence-specific readers for epigenetic DNA modifications on cytosine”.
# Legend:
# Test in all cases: DAPPL (digital affinity profiling via proximity ligation, sequencing); 10 mM Tris-HCl pH 7.5, 50 mM NaCl, 1 mM DTT, 4% glycerol, room temperature, 30 min; GST-TFs on glutathione beads, 16-mer random dsDNA library, 0.1% formaldehyde crosslink after washing; high values mean tight binding
# FLI1 = target: T1, FLI1 (Homo sapiens, UniProt Q01543 1-452); conditions: protein: recombinant; tags: N-terminal GST; dsDNA, one strand shown
# T1 sequence: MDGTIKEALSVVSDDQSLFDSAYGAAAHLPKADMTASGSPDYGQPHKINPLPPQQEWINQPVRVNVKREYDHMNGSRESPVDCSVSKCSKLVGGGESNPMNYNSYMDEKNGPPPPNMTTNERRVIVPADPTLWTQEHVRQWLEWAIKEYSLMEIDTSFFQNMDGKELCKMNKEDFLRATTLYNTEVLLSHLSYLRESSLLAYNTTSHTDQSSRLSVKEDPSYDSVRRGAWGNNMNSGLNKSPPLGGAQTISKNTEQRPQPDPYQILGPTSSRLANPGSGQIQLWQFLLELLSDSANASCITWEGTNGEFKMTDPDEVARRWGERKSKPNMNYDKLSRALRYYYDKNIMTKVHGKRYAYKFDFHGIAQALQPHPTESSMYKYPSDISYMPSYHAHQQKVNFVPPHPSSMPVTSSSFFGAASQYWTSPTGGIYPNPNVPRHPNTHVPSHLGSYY
# How it was run: (§1)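 GST fusions of human transcription factors were expressed in yeast and captured with glutathione beads. Once given DNA barcodes and pooled alongside a tag-only sample, they were incubated for 30 min at room temperature with 200 nmole of a random double-stranded 16-mer DNA library in Tris/NaCl/DTT/glycerol buffer, then washed, crosslinked (0.1% formaldehyde), proximity-ligated, PCR-amplified and sequenced on an Illumina NextSeq500. The binding signal of each hexamer is its read frequency for a factor divided by its frequency for the tag-only sample.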
# ELK1 = target: T2, ELK1 (Homo sapiens, UniProt P19419 1-428); conditions: protein: recombinant; tags: N-terminal GST; dsDNA, one strand shown
# T2 sequence: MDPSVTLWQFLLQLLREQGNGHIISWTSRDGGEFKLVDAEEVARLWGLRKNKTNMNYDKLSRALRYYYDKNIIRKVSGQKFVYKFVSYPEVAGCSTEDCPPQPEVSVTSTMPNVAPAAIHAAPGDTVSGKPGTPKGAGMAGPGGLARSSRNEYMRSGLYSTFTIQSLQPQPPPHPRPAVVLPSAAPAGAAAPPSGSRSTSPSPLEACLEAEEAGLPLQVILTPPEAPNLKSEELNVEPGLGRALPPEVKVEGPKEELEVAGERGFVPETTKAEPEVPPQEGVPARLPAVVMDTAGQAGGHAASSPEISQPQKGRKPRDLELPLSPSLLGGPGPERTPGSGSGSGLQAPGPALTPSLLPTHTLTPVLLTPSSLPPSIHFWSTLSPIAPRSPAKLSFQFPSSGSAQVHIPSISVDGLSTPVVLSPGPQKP
# How it was run: as §1
# GABPA = target: T3, GABPA (Homo sapiens, UniProt Q06546 1-454); conditions: protein: recombinant; tags: N-terminal GST; dsDNA, one strand shown
# T3 sequence: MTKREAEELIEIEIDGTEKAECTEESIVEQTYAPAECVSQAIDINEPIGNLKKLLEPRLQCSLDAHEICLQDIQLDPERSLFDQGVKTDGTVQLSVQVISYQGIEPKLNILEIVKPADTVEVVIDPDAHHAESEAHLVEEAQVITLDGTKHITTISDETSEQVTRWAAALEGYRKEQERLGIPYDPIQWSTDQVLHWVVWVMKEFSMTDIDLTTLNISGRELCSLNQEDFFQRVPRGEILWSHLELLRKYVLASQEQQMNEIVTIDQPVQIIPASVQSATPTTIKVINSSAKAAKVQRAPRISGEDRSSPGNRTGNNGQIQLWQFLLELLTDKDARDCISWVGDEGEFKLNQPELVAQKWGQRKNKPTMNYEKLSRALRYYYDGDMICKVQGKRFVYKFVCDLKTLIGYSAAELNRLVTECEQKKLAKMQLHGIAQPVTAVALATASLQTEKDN
# How it was run: as §1
# ERG = target: T4, ERG (Homo sapiens, UniProt P11308 1-479); conditions: protein: recombinant; tags: N-terminal GST; dsDNA, one strand shown
# T4 sequence: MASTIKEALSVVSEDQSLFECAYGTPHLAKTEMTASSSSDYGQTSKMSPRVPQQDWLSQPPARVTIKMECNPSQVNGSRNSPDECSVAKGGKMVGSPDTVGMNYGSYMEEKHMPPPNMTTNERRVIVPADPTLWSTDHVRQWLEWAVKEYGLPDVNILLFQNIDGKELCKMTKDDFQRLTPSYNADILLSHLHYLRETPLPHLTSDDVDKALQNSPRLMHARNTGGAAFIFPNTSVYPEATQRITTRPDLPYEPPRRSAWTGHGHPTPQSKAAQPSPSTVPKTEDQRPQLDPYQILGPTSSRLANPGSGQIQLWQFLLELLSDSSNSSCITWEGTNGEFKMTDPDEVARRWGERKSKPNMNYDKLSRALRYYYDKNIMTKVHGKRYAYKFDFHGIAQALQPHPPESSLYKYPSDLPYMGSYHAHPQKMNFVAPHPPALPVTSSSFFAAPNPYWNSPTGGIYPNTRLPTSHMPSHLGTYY
# How it was run: as §1
# ELF1 = ELF1 (Homo sapiens, UniProt P32519 1-619); conditions: protein: recombinant; tags: N-terminal GST; dsDNA, one strand shown
# How it was run: as §1
# EHF = target: T5, EHF (Homo sapiens, UniProt Q9NZC4 1-300); conditions: protein: recombinant; tags: N-terminal GST; dsDNA, one strand shown
# T5 sequence: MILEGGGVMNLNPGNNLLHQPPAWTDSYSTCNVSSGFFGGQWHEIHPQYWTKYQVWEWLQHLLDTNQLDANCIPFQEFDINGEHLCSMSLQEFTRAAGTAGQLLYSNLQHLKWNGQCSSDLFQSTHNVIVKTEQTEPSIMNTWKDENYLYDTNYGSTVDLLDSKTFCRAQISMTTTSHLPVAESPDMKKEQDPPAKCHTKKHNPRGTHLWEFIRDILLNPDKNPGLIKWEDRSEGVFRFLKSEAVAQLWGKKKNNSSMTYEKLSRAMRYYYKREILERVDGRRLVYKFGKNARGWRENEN
# How it was run: as §1
# SPI1 = SPI1 (Homo sapiens, UniProt P17947 1-270); conditions: protein: recombinant; tags: N-terminal GST; dsDNA, one strand shown
# How it was run: as §1
# SPIB = SPIB (Homo sapiens, UniProt Q01892 1-262); conditions: protein: recombinant; tags: N-terminal GST; dsDNA, one strand shown
# How it was run: as §1
# ELK3 = target: T6, ELK3 (Homo sapiens, UniProt P41970 1-407); conditions: protein: recombinant; tags: N-terminal GST; dsDNA, one strand shown
# T6 sequence: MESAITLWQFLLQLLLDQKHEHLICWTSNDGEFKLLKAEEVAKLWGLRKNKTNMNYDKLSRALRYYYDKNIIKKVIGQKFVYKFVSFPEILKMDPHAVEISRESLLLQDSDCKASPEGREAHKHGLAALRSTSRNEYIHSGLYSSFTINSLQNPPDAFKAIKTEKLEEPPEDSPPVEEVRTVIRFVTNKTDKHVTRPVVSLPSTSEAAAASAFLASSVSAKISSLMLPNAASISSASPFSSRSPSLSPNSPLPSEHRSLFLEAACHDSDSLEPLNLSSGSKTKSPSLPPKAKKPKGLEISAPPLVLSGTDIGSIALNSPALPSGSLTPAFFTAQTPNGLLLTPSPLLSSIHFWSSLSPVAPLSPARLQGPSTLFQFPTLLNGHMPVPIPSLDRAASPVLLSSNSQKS
# How it was run: as §1
# FEV = target: T7, FEV (Homo sapiens, UniProt Q99581 1-238); conditions: protein: recombinant; tags: N-terminal GST; dsDNA, one strand shown
# T7 sequence: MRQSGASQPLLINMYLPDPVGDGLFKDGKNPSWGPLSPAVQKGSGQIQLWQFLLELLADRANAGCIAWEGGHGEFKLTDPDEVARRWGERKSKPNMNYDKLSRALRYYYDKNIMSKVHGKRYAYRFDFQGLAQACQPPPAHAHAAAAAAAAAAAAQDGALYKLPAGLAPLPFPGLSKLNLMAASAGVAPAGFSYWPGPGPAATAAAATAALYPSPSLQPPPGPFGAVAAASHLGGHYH
# How it was run: as §1
# ETV5 = ETV5 (Homo sapiens, UniProt P41161 1-510); conditions: protein: recombinant; tags: N-terminal GST; dsDNA, one strand shown
# How it was run: as §1
# HSF1 = HSF1 (Homo sapiens, UniProt Q00613 1-529); conditions: protein: recombinant; tags: N-terminal GST; chain copies: 3; dsDNA, one strand shown
# How it was run: as §1
# SPIC = target: T8, SPIC (Homo sapiens, UniProt Q8N5J4 1-248); conditions: protein: recombinant; tags: N-terminal GST; dsDNA, one strand shown
# T8 sequence: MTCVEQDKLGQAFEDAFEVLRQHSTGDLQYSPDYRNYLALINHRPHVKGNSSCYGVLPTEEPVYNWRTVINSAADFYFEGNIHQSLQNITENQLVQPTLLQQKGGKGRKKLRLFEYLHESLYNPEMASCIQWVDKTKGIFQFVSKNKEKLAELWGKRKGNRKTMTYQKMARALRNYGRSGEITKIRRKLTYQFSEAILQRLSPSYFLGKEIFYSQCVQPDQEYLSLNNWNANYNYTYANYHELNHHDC
# How it was run: as §1
# ELF4 = ELF4 (Homo sapiens, UniProt Q99607 1-663); conditions: protein: recombinant; tags: N-terminal GST; dsDNA, one strand shown
# How it was run: as §1
# ELK4 = target: T9, ELK4 (Homo sapiens, UniProt P28324-2 1-405); conditions: protein: recombinant; tags: N-terminal GST; dsDNA, one strand shown
# T9 sequence: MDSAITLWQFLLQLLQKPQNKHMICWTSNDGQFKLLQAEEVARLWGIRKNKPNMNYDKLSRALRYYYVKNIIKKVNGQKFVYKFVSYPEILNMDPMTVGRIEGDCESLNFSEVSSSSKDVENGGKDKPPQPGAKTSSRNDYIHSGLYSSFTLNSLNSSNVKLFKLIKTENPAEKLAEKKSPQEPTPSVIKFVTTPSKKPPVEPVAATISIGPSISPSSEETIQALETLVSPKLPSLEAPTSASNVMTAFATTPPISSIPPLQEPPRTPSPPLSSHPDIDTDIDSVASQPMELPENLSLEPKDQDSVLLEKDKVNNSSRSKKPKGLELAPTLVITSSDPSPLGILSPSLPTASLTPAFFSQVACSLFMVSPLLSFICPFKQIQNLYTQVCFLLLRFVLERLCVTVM
# How it was run: as §1
# ETV2 = target: T10, ETV2 (Homo sapiens, UniProt O00321 1-342); conditions: protein: recombinant; tags: N-terminal GST; dsDNA, one strand shown
# T10 sequence: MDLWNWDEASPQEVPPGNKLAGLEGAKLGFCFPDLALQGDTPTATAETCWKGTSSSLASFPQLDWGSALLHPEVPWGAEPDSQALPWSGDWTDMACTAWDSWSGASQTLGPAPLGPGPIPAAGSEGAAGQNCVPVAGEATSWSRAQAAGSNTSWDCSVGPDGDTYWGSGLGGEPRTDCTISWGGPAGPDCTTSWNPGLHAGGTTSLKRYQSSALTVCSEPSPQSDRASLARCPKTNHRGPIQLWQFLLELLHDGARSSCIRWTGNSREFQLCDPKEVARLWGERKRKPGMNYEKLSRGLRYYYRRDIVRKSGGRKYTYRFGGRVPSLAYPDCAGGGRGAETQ
# How it was run: as §1
# ELF3 = target: T11, ELF3 (Homo sapiens, UniProt P78545 1-371); conditions: protein: recombinant; tags: N-terminal GST; dsDNA, one strand shown
# T11 sequence: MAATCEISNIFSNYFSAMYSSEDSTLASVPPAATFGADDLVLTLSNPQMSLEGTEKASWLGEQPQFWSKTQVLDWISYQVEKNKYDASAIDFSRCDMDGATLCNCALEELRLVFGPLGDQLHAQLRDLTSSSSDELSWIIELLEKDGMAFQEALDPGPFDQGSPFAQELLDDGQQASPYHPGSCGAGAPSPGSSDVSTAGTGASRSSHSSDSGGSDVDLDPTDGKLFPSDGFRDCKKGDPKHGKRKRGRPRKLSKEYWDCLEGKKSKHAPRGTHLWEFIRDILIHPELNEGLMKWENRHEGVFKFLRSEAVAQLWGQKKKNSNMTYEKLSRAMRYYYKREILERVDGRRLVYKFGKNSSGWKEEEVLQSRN
# How it was run: as §1
# CRX = CRX (Homo sapiens, UniProt O43186 1-299); conditions: protein: recombinant; tags: N-terminal GST; dsDNA, one strand shown
# How it was run: as §1
# ETV1 = ETV1 (Homo sapiens, UniProt P50549 1-477); conditions: protein: recombinant; tags: N-terminal GST; dsDNA, one strand shown
# How it was run: as §1
# Sequence of CRX (O43186 whole entry): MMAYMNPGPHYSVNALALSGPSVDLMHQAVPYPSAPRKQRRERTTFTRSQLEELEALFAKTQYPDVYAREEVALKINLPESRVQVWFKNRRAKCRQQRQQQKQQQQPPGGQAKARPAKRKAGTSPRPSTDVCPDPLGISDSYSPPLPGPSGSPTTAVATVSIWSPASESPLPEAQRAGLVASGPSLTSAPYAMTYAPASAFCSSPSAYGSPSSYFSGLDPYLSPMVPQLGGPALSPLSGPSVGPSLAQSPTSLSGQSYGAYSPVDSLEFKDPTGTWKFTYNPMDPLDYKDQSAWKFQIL
# Sequence of HSF1 (Q00613 whole entry): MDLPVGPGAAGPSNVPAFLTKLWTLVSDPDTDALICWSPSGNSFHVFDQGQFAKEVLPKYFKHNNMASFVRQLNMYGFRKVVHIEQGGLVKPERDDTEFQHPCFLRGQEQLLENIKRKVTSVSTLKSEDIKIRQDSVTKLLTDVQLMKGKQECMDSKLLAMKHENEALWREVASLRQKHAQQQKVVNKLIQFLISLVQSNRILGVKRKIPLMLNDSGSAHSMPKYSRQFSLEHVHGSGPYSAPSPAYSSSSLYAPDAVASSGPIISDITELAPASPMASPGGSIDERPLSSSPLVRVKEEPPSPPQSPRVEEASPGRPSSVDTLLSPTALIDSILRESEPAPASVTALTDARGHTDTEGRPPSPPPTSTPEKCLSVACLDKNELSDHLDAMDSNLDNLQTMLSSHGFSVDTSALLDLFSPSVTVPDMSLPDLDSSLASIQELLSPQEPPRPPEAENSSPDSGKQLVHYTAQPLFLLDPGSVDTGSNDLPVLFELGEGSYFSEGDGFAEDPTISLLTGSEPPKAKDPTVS
# Sequence of ETV1 (P50549 whole entry): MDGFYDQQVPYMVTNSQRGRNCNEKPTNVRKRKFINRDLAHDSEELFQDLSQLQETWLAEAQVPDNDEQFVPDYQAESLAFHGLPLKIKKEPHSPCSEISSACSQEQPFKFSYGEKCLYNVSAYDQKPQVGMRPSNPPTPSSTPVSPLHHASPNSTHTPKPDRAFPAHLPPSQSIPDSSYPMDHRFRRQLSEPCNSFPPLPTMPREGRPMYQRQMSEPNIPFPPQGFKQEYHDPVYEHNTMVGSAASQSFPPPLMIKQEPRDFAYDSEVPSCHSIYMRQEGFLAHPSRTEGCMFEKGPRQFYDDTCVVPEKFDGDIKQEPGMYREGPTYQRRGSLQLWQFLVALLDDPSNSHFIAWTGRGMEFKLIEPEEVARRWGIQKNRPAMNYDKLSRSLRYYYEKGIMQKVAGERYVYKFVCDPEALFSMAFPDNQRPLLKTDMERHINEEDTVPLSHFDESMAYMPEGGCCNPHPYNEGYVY
# Sequence of SPIB (Q01892 whole entry): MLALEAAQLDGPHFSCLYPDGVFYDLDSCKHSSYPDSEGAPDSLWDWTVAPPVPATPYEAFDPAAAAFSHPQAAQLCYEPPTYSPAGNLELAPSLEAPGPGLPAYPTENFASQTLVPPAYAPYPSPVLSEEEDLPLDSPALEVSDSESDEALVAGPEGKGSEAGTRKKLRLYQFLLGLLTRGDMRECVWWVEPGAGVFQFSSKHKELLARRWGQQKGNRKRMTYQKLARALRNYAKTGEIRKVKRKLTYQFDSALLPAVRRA
# Sequence of ELF4 (Q99607 whole entry): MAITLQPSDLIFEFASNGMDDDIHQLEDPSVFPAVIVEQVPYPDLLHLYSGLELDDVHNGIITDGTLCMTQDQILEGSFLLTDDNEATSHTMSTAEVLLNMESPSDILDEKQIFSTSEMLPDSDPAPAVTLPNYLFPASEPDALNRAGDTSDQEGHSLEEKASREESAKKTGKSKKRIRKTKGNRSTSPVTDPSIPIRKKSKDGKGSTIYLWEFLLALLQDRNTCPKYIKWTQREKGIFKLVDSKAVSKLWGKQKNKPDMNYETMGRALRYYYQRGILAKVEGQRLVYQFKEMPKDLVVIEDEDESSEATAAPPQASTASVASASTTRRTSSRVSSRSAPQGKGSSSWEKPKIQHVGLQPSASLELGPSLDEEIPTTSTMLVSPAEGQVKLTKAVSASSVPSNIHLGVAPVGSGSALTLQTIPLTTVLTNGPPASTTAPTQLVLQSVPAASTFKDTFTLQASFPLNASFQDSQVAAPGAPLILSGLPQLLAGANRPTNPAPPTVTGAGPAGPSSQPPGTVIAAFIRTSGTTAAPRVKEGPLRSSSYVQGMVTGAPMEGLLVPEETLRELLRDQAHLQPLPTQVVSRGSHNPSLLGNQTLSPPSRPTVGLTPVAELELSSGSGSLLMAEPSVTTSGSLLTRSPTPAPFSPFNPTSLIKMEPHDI
# Sequence of ELF1 (P32519 whole entry): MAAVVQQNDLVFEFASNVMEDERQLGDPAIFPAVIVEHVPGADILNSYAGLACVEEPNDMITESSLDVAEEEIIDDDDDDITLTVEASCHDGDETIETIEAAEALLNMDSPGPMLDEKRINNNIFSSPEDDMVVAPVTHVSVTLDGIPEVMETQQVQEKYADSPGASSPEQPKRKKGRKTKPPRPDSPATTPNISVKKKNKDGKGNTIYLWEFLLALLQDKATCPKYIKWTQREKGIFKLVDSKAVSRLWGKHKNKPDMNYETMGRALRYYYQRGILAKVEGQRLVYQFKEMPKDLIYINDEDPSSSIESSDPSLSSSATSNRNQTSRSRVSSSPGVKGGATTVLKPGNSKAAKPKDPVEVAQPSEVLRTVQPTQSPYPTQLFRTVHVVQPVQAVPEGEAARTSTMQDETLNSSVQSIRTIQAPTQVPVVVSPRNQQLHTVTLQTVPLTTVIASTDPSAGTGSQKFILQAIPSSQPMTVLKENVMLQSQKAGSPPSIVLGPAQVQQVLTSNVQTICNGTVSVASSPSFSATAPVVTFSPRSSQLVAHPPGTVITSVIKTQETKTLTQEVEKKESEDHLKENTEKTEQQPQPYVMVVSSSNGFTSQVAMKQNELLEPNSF
# Sequence of ETV5 (P41161 whole entry): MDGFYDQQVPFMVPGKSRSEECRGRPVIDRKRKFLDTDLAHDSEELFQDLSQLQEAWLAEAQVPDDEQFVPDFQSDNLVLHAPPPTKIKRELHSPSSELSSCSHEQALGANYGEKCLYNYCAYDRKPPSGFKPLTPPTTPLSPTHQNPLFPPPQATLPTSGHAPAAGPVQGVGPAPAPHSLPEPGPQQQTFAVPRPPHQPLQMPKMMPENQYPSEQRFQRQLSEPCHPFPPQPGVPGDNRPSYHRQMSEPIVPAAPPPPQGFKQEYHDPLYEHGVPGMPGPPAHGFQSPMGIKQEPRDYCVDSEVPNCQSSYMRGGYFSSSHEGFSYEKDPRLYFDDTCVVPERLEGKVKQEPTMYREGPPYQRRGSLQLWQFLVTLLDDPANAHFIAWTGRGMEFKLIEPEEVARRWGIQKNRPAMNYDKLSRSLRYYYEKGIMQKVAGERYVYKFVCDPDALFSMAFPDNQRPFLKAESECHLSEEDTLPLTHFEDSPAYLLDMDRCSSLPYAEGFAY
sequence,measurement,setting,value
ATCATG,binding signal,FLI1,"1.21 fold enrichment (6-mer frequency, TF over GST control)"
same,binding signal,ELK1,"1.15 fold enrichment (6-mer frequency, TF over GST control)"
same,binding signal,GABPA,"1.22 fold enrichment (6-mer frequency, TF over GST control)"
same,binding signal,ERG,"1.1 fold enrichment (6-mer frequency, TF over GST control)"
same,binding signal,ELF1,"1.17 fold enrichment (6-mer frequency, TF over GST control)"
same,binding signal,EHF,"1.19 fold enrichment (6-mer frequency, TF over GST control)"
same,binding signal,SPI1,"1.06 fold enrichment (6-mer frequency, TF over GST control)"
same,binding signal,SPIB,"1.14 fold enrichment (6-mer frequency, TF over GST control)"
same,binding signal,ELK3,"1.15 fold enrichment (6-mer frequency, TF over GST control)"
same,binding signal,FEV,"1.13 fold enrichment (6-mer frequency, TF over GST control)"
same,binding signal,ETV5,"1.09 fold enrichment (6-mer frequency, TF over GST control)"
same,binding signal,HSF1,"1.09 fold enrichment (6-mer frequency, TF over GST control)"
same,binding signal,SPIC,"1.09 fold enrichment (6-mer frequency, TF over GST control)"
same,binding signal,ELF4,"1.09 fold enrichment (6-mer frequency, TF over GST control)"
same,binding signal,ELK4,"1.14 fold enrichment (6-mer frequency, TF over GST control)"
same,binding signal,ETV2,"1.18 fold enrichment (6-mer frequency, TF over GST control)"
same,binding signal,ELF3,"1.25 fold enrichment (6-mer frequency, TF over GST control)"
same,binding signal,CRX,"1.21 fold enrichment (6-mer frequency, TF over GST control)"
same,binding signal,ETV1,"1.19 fold enrichment (6-mer frequency, TF over GST control)"
